Laboratory results reported in PubChem BioAssay AID2806 (Sanford-Burnham Center for Chemical Genomics, 2010).
The campaign covered roughly 330,000 compounds. About 660 (0.2%) were called active.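 How the source made its calls: active means inhibition of at least 40% at 10 µM in the primary screen; inactive means the rest.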 Only a selection was taken, and actives are over-represented in it overall.

Each compound was assayed on intestinal alkaline phosphatase [Mus musculus] (assay: mouse intestinal phosphatase enzyme inhibition – biochemical, luminescence, uHTS, primary screen (AID 2806;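 further: plate controls were DMSO with enzyme for no effect and no enzyme wells for full effect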)). Settings: purified mouse IAP, CDP-Star luminescence, 30 min; at 10 µM; hits give high values.

Compound	inhibition
Cc1cc(C(=O)OCC(=O)Nc2c(F)cccc2F)c(C)n1C1CC1	7.2% (inactive)
O=C1NC(=O)N(c2ccccc2)C(=O)/C1=C/c1ccc([N+](=O)[O-])s1	26.5% (inactive)
O=C1NC(=O)N(Cc2ccco2)C(=O)/C1=C\c1cccn1CCOc1ccccc1	40.7% (active)
CSc1ccc(C(=O)C2CCCN(Cc3ccn[nH]3)C2)cc1 (stereo not given)	-3.6% (inactive)
COc1cccc(N2C(=O)NC(=O)/C(=C\c3ccc([N+](=O)[O-])s3)C2=O)c1	34.9% (inactive)
COc1ccc(N2C(=O)/C(=C/c3ccco3)C(=O)NC2=S)cc1	42.1% (active)
O=C1NC(=O)N(CCc2ccc(F)cc2)C(=O)/C1=C/C=C/c1ccccc1	1.6% (inactive)
CNCC(O)c1cc(F)c(OCc2ccccc2)c(OCc2ccccc2)c1F (stereo not given)	5.2% (inactive)
O=C(O)COc1ccccc1/C=C1\C(=O)NC(=O)N(CCC2=CCCCC2)C1=O	0.6% (inactive)
O=Cc1cn(Cc2ccc(F)cc2Cl)c2ccccc12	-2% (inactive)
COC(=O)C1=C(c2cc3ccccc3s2)C[C@@H]2CC[C@H]1N2C(=O)NCc1cccc2ccccc12	1% (inactive)
COc1ccc2c(c1)[C@]13CCCCC1C(C2)N(C)CC3 (stereo not given in full)	0.8% (inactive)
CC1CCCCN1Cc1cccnc1 (stereo not given)	0.7% (inactive)
O=C1NC(=O)N(Cc2ccco2)C(=O)/C1=C\c1ccc(-c2ccc(F)cc2)o1	64.1% (active)
Oc1ccc2c3c1OC1[C@H](O)CC[C@@]4(O)[C@@H](C2)N(CC2CC2)CC[C@]314 (stereo not given in full)	1.2% (inactive)
